Source: the supplement of paper PMC11172423

Test system: Falciformispora senegalensis CBS197.79
Experiment: growth relative to untreated control; higher = less inhibition, active = 20 or less
Conditions: 25 µM
Outline: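 Hyphal fragments of M. mycetomatis MM55 or F. senegalensis CBS197.79 were suspended in colourless RPMI 1640 with L-glutamine and MOPS at 68–72% transmission at 660 nm. They were exposed in 96-well plates to compound at 100 or 25 µM for 7 days at 37 °C. Viability was read with MTS (2 h, 490 nm) or resazurin (600 nm). Growth is metabolic activity relative to the untreated growth control, both corrected with a medium-plus-dye blank.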

**Q.** `CCS(=O)(=O)N1CC(CC#N)(n2cc(-c3ncnc4[nH]ccc34)cn2)C1` was tested. Which growth did it give?
**A.** Its growth is 102% (inactive).

**Q.** For `C[C@H](NC(=O)c1cc2nc(C(F)(F)F)ccc2[nH]1)c1ccccc1`, which growth is on record?
**A.** The growth was 88.2% (inactive).

**Q.** Which growth does the source give for `N#Cc1ccc(-c2n[nH]c3ccc(-c4n[nH]c(CC(F)(F)F)n4)cc23)cc1` here?
**A.** The growth was 94% (inactive).

**Q.** For `FC(F)(F)c1ccc(CNc2ccc(Cc3c[nH]c4ncc(Cl)cc34)cn2)cn1`, which growth is on record?
**A.** Its growth is 95.7% (inactive).

**Q.** With `Cc1cc2c(cc1Cl)N(C(=O)Nc1cc(F)cc(-c3cncnc3)c1)CC2` as the molecule, how does the growth read?
**A.** Its growth is 87% (inactive).

**Q.** How did the growth turn out when `C=CC(=O)Nc1cc(Nc2nccc(-c3cn(C)c4ccccc34)n2)c(OC)cc1N(C)CCN(C)C` was run?
**A.** Its growth is 7.88% (active).

**Q.** For `O=C(c1ccc(Nc2nccc(-c3ccc(Cl)cc3)n2)cc1)N1CC[C@@H](CO)C1`, which growth is on record?
**A.** Its growth is 91.1% (inactive).

**Q.** `O=C(O)c1ccc2c(c1)nc(Nc1cccc(Cl)c1)c1ccncc12` was tested. Which growth did it give?
**A.** Its growth is 97.2% (inactive).

**Q.** For `CCN1CCC(c2cc(C)c3nc(-c4cc5c(C)nc(C)cn5n4)cc(=O)n3c2)CC1`, which growth is on record?
**A.** The growth was 104% (inactive).

**Q.** Which growth does the source give for `CC(C)(C)NCc1cc(Nc2ccnc3cc(Cl)ccc23)c2c(c1O)CCCC2` here?
**A.** Its growth is 106% (inactive).

**Q.** `CN(C)CCOc1ccc2nc(-c3cccc(OCc4ccccc4)c3)[nH]c2c1C#N` was tested. Which growth did it give?
**A.** The growth was 50.2% (inactive).

**Q.** For `Cc1cc(C)c(Nc2ccnc(Nc3ccc(C#N)cc3)n2)c(C)c1`, which growth is on record?
**A.** Its growth is 103% (inactive).

**Q.** `CC(C)Nc1cc2c(cn1)nc(Nc1cc(Cl)cc(C#N)c1)n2C1CCNCC1` was tested. Which growth did it give?
**A.** The growth was 97.8% (inactive).

**Q.** How did the growth turn out when `CNC(=O)c1cc(Oc2ccc(NC(=O)Nc3ccc(Cl)c(C(F)(F)F)c3)c(F)c2)ccn1` was run?
**A.** Its growth is 109% (inactive).
